Data on 40 compounds can be found in PubChem BioAssay (Tox21).

Results filed as inconclusive are left out. Activity calls are given as the source filed them. Calls follow the shape of the full dose curve.
% is scaled to controls: 0 for no effect and ±100 for the full control effect.

The nature of this assay: qHTS assay to identify small molecule agonists of the NFkB signaling pathway - cell viability counter screen (AID 1159515). Also: nearly all actives have a fitted effect of over 55% in size. Particulars: NFkB-bla ME-180 viability, CellTiter-Glo luminescence, 5 h; series mostly up to 61 µM; activity, negative = cytotoxic: at the top concentration. An excerpt: National Center for Advancing Translational Sciences [NCATS]
NIH Chemical Genomics Center [NCGC]
U.S. Environmental Protection Agency [EPA]
National Institutes of Environmental Health Sciences [NIEHS]
National Toxicology Program [NTP]
U.S. Food and Drug Administration [FDA]
Transcription factors and their stimulated target gene expression play pivotal roles across many cellular processes including responses to environmental stimuli. Proper regulation of associated pathways is critical to maintain cell health and function. Constitutive activation of transcription factor pathways has been implicated in tumors as it may block cellular functions such as apoptosis and lead to invasion and metastasis. One important transcription factor that stimulates gene expression in response to cytokines, UV radiation, and other stimuli is nuclear factor-kappa B (NFkB). To measure activation of the NFkB pathway, the CellSensor NFkB-bla ME-180 cell line (Life Technologies, Carlsbad, CA) that stably expresses beta-lactamase reporter gene under the regulation of a NF-kB response element was used. This assay allows measurement of the NFkB pathway activity induced by compounds in a ME-180 cell line. This system quantitates NF-kB activity using a FRET-based assay system where beta-lactamase expression disrupts FRET, allowing for fluorescent measurement of activity. This cell line has been used to screen the Tox21 10K compound library and to identify compounds that induce the NFkB pathway activity. The cytotoxicity of the Tox21 compound library against the NFkB-bla ME-180 cell line was tested in parallel by measuring cell viability using the CellTiter-Glo assay in the same wells.
Tox21 Assay Protocol Summary:
NFkB-bla ME-180 cells were dispensed at 2,000 cells/6 uL of assay medium per well into black wall/clear-bottom 1536-well plates using a Multidrop Combi (ThermoFisher Scientific, Waltham, MA) dispenser. After the assay plates were incubated at 37 C and 5% CO2 for an overnight, 23 nL of compounds dissolved in DMSO, positive controls or DMSO only was transferred to the assay plate by a Pintool station (Kalypsys, San Diego, CA). The assay plates were incubated at 37 C and 5% CO2 for 5 hr. One uL of LiveBLAzer B/G FRET substrate (Life Technologies) was added using a Flying Reagent Dispenser (Aurora Discovery, San Diego, CA) and the plates were incubated at room temperature for 1.5 hr. Fluorescence intensity (405 nm excitation, 460 nm and 530 nm emissions) was measured using an Envision plate reader (PerkinElmer, Shelton, CT). For cytotoxicity, 3 ul/well of CellTiter-Glo reagent was added into the assay plates using an FRD. After 30 min incubation at room temperature, the luminescence intensity was measured using a ViewLux plate reader (PerkinElmer).
For orientation: In qHTS, concentration-response curves come from the screen itself.
As for `CCN(CC)CC(=O)Nc1c(C)cccc1C`, the “activity, negative = cytotoxic” value is -4.67% (inactive). To `N#Cc1ccc(C(=O)O)cc1` belongs 0.689% (inactive); to `Nc1ccc([N+](=O)[O-])c(N)c1`, 0.311% (inactive). Regarding `CN(C)c1ccc(C=O)cc1`, the “activity, negative = cytotoxic” value is -0.847% (inactive). To `COC(=O)CCCCCCCC(=O)OC` belongs -2.56% (inactive).

On to `CCCCC(CC)COCCO` (stereo not given), for which the “activity, negative = cytotoxic” value is -0.736% (inactive). The same measure for `COc1ccc2c(c1OC)C(=O)O[C@@H]2[C@H]1c2c(cc3c(c2OC)OCO3)CCN1C`: 11.6% (inactive); for `CC(C)CCCCOC(=O)c1ccccc1C(=O)OCCCCC(C)C`: -8.23% (inactive); for `COc1cc2c(cc1OC)C(=O)CC2`: 7.17% (inactive). Regarding `CCC(CC)CO`, the “activity, negative = cytotoxic” value is -1.66% (inactive). For `CC(=O)c1ccc2c(c1)Cc1ccccc1-2`, the “activity, negative = cytotoxic” value is -1.03% (inactive).

With `Cc1ccccc1C(=O)Nc1ccc(C(=O)N2CCCC(N(C)C)c3ccccc32)cc1` (stereo not given), the “activity, negative = cytotoxic” value was -0.569% (inactive). To `O=C(OCC(COC(=O)c1cccnc1)(COC(=O)c1cccnc1)COC(=O)c1cccnc1)c1cccnc1` belongs -5.91% (inactive); to `Nc1ccc2cc(S(=O)(=O)O)cc(O)c2c1`, -14.7% (inactive).

As for `CCOC(=O)c1ncn2c1CN(C)C(=O)c1cc(F)ccc1-2`, the “activity, negative = cytotoxic” value is -0.501% (inactive). The same measure for `C=C(C)C1CCC(C)(O)CC1` (stereo not given): 9.6% (inactive). The same measure for `CN(C)C(=O)CNC(=O)Cc1ccccc1`: -18% (inactive); for `CC(CN)CC(C)(C)CCN` (stereo not given): 17.3% [at 78.8 µM] (inactive). The same measure for `CC(C(=O)O)c1ccc2c(c1)CC(=O)c1ccccc1S2` (stereo not given): 4.13% (inactive); for `CC(C)C(=O)OCc1cccc(OC(=O)[C@@H]2N3C(=O)[C@@H](NC(=O)Cc4ccccc4)[C@H]3SC2(C)C)c1`: 6.07% (inactive); for `CCc1ccc(C=O)cc1`: -1.67% (inactive). On to `COCCOCCOCCOCCOCCO`, for which the “activity, negative = cytotoxic” value is 9.87% (inactive). In the case of `N[C@@H](COP(=O)(O)O)C(=O)O`, the “activity, negative = cytotoxic” value is -5% [at 28.5 µM] (inactive). The same measure for `O=C(c1ccc(O)cc1)c1ccc(O)c(O)c1O`: 4.07% [at 78.8 µM] (inactive); for `O=C(O)C(=O)Cc1ccccc1`: -0.209% (inactive); for `Cc1c(I)c(=O)n(-c2ccccc2)n1C`: 7.63% (inactive). The same measure for `CC(C)NCC(O)COc1cccc2[nH]ccc12` (stereo not given): 4.11% (inactive); for `CC(N)C(=O)OC(C)(C)Cc1ccc(Cl)cc1` (stereo not given): -11.6% (inactive); for `CCCCCCCCCCl`: 12.5% [at 78.8 µM] (inactive). For `COP(=O)(OC)OC(c1ccc(Cl)cc1)P(=O)(OC)OC` (stereo not given), the “activity, negative = cytotoxic” value is 19.8% (inactive). To `CC(C)c1ccc2cc(C(C)C)ccc2c1` belongs -0.506% (inactive); to `Cc1cccc(C)c1NC(=O)c1ccccc1C(=O)O`, 4.63% (inactive). With `Cc1ccccc1N=O`, the “activity, negative = cytotoxic” value was -20.4% [at 78.8 µM] (inactive). With `CC1COc2ccccc2N1` (stereo not given), the “activity, negative = cytotoxic” value is 2.73% (inactive). To `Cc1cc(NC(=O)C2=C(O)c3ccccc3S(=O)(=O)N2C)no1` belongs -6.35% (inactive); to `Cc1cc2cc3c(C)cc(=O)oc3c(C)c2o1`, 0.801% (inactive); to `C=C(C)C(=O)OCCNC(C)(C)C`, 0.483% (inactive).

With `CCOCCOC(=O)/C=C/c1ccc(OC)cc1`, the “activity, negative = cytotoxic” value is 13.9% (inactive). Turning to `CCN(C)C(=O)Oc1cccc([C@H](C)N(C)C)c1`, the “activity, negative = cytotoxic” value is 4.68% (inactive). The same measure for `CCCCCCCCC1CCC(=O)O1` (stereo not given): 8.28% (inactive).
